PubChem BioAssay (EPA / NIEHS)
Inconclusive results are not listed. Some structures have more than one record in an assay (separate samples or runs), and their calls can disagree. Activity calls are given as the source filed them. The calls were made as follows, unless noted: active = hit-call score of the fitted dose curve at least 0.9, where 1 is the maximum; inconclusive = response in the unintended direction; inactive = score below 0.9.

Experiments:
[1] = IUF_NPC2b_neuronal_migration_120hr: Leibniz Research Institute for Environmental Medicine (IUF) 120-hour Neural Progenitor Cell Migration Assay for Neuron Migration (NPC2b) (AID 2284300; active = hit-call score of the fitted dose curve at least 0.9, where 1 is the maximum; inactive = score below 0.9)
Outline: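 Primary human fetal cortex neural progenitor spheres (0.3 mm) plated on poly-D-lysine/laminin in N2 differentiation medium, exposed 120 h with half-medium refresh at day 3. TUBB3-stained neuron distance from sphere core, normalized to radial glia migration, versus DMSO.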

[2] = IUF_NPC3_neuronal_differentiation_120hr: Leibniz Research Institute for Environmental Medicine (IUF) 120-hour Neuronal Differentiation Assay (NPC3) (AID 2284301; active = hit-call score of the fitted dose curve at least 0.9, where 1 is the maximum; inactive = score below 0.9)
Outline: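 Primary human fetal neural progenitor spheres (GW 16-19, 0.3 mm) plated on poly-D-lysine/laminin in N2 medium, exposed from day 0 for 120 h with half-medium refresh at day 3. TUBB3+ cells as percent of Hoechst nuclei in migration area; DMSO baseline.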

[3] = IUF_NPC4_neurite_length_120hr: Leibniz Research Institute for Environmental Medicine (IUF) 120-hour Neuronal Morphology Assay for Neurite Length (NPC4) (AID 2284302; active = hit-call score of the fitted dose curve at least 0.9, where 1 is the maximum; inactive = score below 0.9)
Outline: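 Human fetal cortex (GW 16-19) neural progenitor spheres, 0.3 mm, were plated on poly-D-lysine/laminin in N2 differentiation medium and exposed from day 0 for 120 h, half-feeding at day 3. Mean TUBB3+ neurite length (µm) came from skeletonized images, relative to DMSO.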

[4] = IUF_NPC5_oligodendrocyte_differentiation_120hr: Leibniz Research Institute for Environmental Medicine (IUF) 120-hour Oligodendrocyte Differentiation Assay (NPC5) (AID 2284304);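 also: primary human fetal neural progenitor spheres plated to migrate and differentiate; share of O4-positive cells among Hoechst nuclei found by CNN image analysis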
Outline: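 Primary human fetal (GW 16-19) neural progenitor spheres (0.3 mm) plated on poly-D-lysine/laminin in N2 differentiation medium, exposed from day 0 for 120 h with half-medium refresh at day 3; O4-positive cells as percent of Hoechst nuclei, CNN-identified, versus DMSO.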

[5] = IUF_NPC4_neurite_area_120hr: Leibniz Research Institute for Environmental Medicine (IUF) 120-hour Neuronal Morphology Assay for Neurite Area (NPC4) (AID 2284305)
Outline: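 Human fetal cortex-derived neural progenitor spheres (0.3 mm, GW 16-19) plated on poly-D-lysine/laminin in N2 differentiation medium and exposed from day 0 for 120 h across 7 concentrations plus solvent control. Neurite area is mean pixel area per TUBB3-positive neuron via skeletonization, analysed relative to DMSO.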

[6] = IUF_NPC2-5_cytotoxicity_72hr: Cytotoxicity Assessment at 72 hours in the Leibniz Research Institute for Environmental Medicine (IUF) Neural Progenitor Cell Migration and Differentiation Assay for Cytotoxicity (NPC2-5) (AID 2284306);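 also: LDH release into supernatant measured by resorufin fluorescence marking membrane damage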
Outline: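 Human fetal (GW 16-19) neural progenitor spheres, 0.3 mm, plated on poly-D-lysine/laminin in N2 differentiation medium and exposed from day 0 to 7 concentrations plus solvent control (DMSO ≤0.1%). LDH-dependent resazurin-to-resorufin fluorescence in supernatant at 72 h.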

[7] = IUF_NPC2-5_cytotoxicity_120hr: Cytotoxicity Assessment at 120 hours in the Leibniz Research Institute for Environmental Medicine (IUF) Neural Progenitor Cell Migration and Differentiation Assay (NPC2-5) (AID 2284307)
Outline: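 Human fetal neural progenitor spheres (0.3 mm, GW 16-19 cortex) were plated on poly-D-lysine/laminin in N2 differentiation medium and exposed for 120 h, with half-medium refresh at day 3. LDH release into supernatant was read by resorufin fluorescence.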

[8] = IUF_NPC2-5_cell_number_120hr: Cell Number Assessment at 120 hours in the Leibniz Research Institute for Environmental Medicine (IUF) Neural Progenitor Cell Migration and Differentiation Assay (NPC2-5) (AID 2284308; active = hit-call score of the fitted dose curve at least 0.9, where 1 is the maximum; inactive = score below 0.9;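 also: count of Hoechst-stained nuclei in migration zone around plated human neural progenitor spheres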)
Outline: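 Primary human fetal neural progenitor spheres (GW 16-19, 0.3 mm) plated on poly-D-lysine/laminin in N2 differentiation medium, exposed from day 0 for 120 h with half-medium refresh at day 3; Hoechst-positive nuclei counted in migration area versus DMSO control.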

[9] = IUF_NPC2-5_viability_120hr: Viability Assessment at 120 hours in the Leibniz Research Institute for Environmental Medicine (IUF) Neural Progenitor Cell Migration and Differentiation Assay (NPC2-5) (AID 2284312; active = hit-call score of the fitted dose curve at least 0.9, where 1 is the maximum; inactive = score below 0.9)
Outline: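 Human fetal (GW 16-19) neural progenitor spheres of 0.3 mm were plated on poly-D-lysine/laminin in N2 differentiation medium and exposed from day 0 for 120 h, with half-medium refresh at day 3. Viability was read as alamar blue resazurin-to-resorufin fluorescence against DMSO.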

[10] = CCTE_Mundy_HCI_iCellGluta_NOG_NeuriteLength: CCTE's Neurite Outgrowth Assay in iCellGluta cells for Neurite Length, Mundy Lab (AID 2284318)
Outline: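 Automated high-content imaging of betaIII-tubulin (Alexa Fluor-488) and Hoechst-stained cells gave neurite length, normalized to the DMSO baseline.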

[11] = IUF_NPC1_cytotoxicity_72hr: Cytotoxicity Assessment at 72 hours in the Leibniz Research Institute for Environmental Medicine (IUF) Neural Progenitor Cell Proliferation Assay (NPC1) (AID 2284332);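 also: rising LDH signal means more cytotoxicity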
Outline: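 Single human fetal cortex neural progenitor spheres (GW 16-19, 0.25-0.35 mm) in EGF/FGF proliferation medium were exposed to compound for 72 h at 37C without renewal. Medium LDH release was read as resorufin fluorescence and fitted as gain-of-signal.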

[12] = TOX21_PR_BLA_Followup_Agonist_viability: Viability Assessment in the Tox21 HEK293 Progesterone Receptor (PR) Agonism Beta-lactamase Follow-Up Assay (AID 2283935);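 also: signal loss means lower viability so actives are cytotoxic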
Outline: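 PR-UAS-bla HEK293T cells in 2% charcoal-stripped FBS medium, compound added after 6 hr plating, 16 hr at 37C/5% CO2. After bla FRET read, CellTiter-Glo added; luminescence read after 30 min at room temperature; signal loss marks cytotoxicity.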

[13] = TOX21_PR_BLA_Followup_Antagonist_viability: Viability Assessment in the Tox21 HEK293 Progesterone Receptor (PR) Antagonism Beta-lactamase Follow-Up Assay (AID 2283936);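 also: hits lower the luminescence signal meaning cytotoxicity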
Outline: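 PR-UAS-bla HEK293T cells (3,000/well, 2% charcoal-stripped FBS) given compound plus R5020 agonist, 16 h at 37C. CellTiter-Glo added after bla read, 30 min at room temperature; luminescence loss indicates cytotoxicity.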

[14] = TOX21_PR_LUC_Followup_Agonist_viability: Viability Assessment in the Tox21 HEK293 Progesterone Receptor (PR) Agonism Luciferase Follow-Up Assay (AID 2283941);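 also: loss of signal means cytotoxicity so actives lower viability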
Outline: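 HEK293-PR-A-luc cells, pre-cultured 5 days in 10% charcoal-stripped FBS, were seeded at 3,000 cells/well, rested 5 h at 37C, then given compound in DMSO for 16 h at 37C. Cellular ATP was read by CellTiter-Glo luminescence; signal loss indicates cytotoxicity.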

[15] = read-out: Interferon-inducible T-cell alpha chemoattractant (ITAC), CXCL11 (gene 6373); experiment: BSK_hDFCGF_ITAC: BioMAP Diversity Plus: hDFCGF Assay for Interferon-inducible T-cell alpha chemoattractant (ITAC) Biomarker Activity (AID 2284251; active = hit-call score of the fitted dose curve at least 0.9, where 1 is the maximum; inactive = score below 0.9); settings: primary human foreskin fibroblasts
Outline: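 ELISA readout of I-TAC after 24 h chemical exposure; human dermal foreskin fibroblast primary cells. Positive-direction fitting vs DMSO baseline. Parallel SRB total-protein staining (0.1% SRB after 10% TCA fixation, 560 nm) flags cytotoxicity.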

[16] = read-out: Matrix Metallopeptidase 9 (MMP9), MMP9 (gene 4318); experiment: BSK_BE3C_MMP9: BioMAP Diversity Plus: BE3C Assay for Matrix Metallopeptidase 9 (MMP9) Biomarker Activity (AID 2284283; active = hit-call score of the fitted dose curve at least 0.9, where 1 is the maximum; inactive = score below 0.9); settings: primary human bronchial epithelial cells
Outline: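 Human primary bronchial epithelial cells in the BE3C system were dosed with compound for 24 h. MMP-9 was measured by ELISA, and the positive-direction response was fitted relative to DMSO as baseline. Parallel SRB staining gauged cytotoxicity.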

[17] = molecular target: human CYP19A1, CYP19A1 (gene 1588) (UniProt P11511); experiment: NVS_ADME_hCYP19A1: NovaScreen (NVS) CYP450-related Enzyme Activity (ADME) Assay for human CYP19A1 (AID 2283098)
Outline: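 Cell-free enzyme assay with recombinant protein and a specific fluorogenic substrate, read by fluorescence intensity 0.5 h after dosing. Primary screen ran in duplicate at 10 uM; actives were retested in concentration series. Loss of signal versus acetonitrile baseline.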

[18] = NVS_IC_rCaBTZCHL: NovaScreen (NVS) Ion Channel Assay for Calcium Channel, Type L, Benzothiazepine Site (CaBTZCHL) (AID 2283337)
Outline: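 Radioligand binding to the benzothiazepine site of L-type Ca channels in rat cortical membranes (cell-free), 1.5 h after dosing; filter-based scintillation counting. Loss of signal relative to DMSO baseline; primary single-concentration screen at 25 uM, actives then run in concentration series.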

[19] = molecular target: Retinoic acid receptor alpha (Homo sapiens) (UniProt P10276); experiment: NVS_NR_hRARa_Agonist: NovaScreen (NVS) Nuclear Receptor Binding Assay for human Retinoic Acid Alpha Receptor Agonism (RAR) (AID 2283361)
Outline: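 Cell-free TR-FRET binding read-out with extracted human RARα protein, read 2 h after compound addition. Gain of signal scored against DMSO baseline. Primary screen at a single 25 uM in duplicate; actives then retested in concentration series.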

[20] = molecular target: mouse Peroxisome Proliferator-activated Receptor gamma (PPARg), Pparg (gene 19016) (UniProt P37238); experiment: ATG_mPPARg_XSP2: Attagene TRANS-FACTORIAL Multi-Species (XSP2) HepG2 Assay for mouse Peroxisome Proliferator-activated Receptor gamma (PPARg) (AID 2283830);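 also: hits are gains in reporter mRNA above DMSO so AC50 marks activation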
Outline: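 HepG2 cells transiently transfected with GAL4-UAS reporter units for chimeric NR-Gal4 proteins including mouse PPARg, exposed 24 h; medium contained 3 nM 6-alpha-fluorotestosterone and 1.5 nM norgestrel. Reporter mRNA quantified by RT-PCR, HpaI digestion and capillary electrophoresis, vs DMSO.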

Sequence of Retinoic acid receptor alpha (Homo sapiens) (P10276 whole entry, looked up): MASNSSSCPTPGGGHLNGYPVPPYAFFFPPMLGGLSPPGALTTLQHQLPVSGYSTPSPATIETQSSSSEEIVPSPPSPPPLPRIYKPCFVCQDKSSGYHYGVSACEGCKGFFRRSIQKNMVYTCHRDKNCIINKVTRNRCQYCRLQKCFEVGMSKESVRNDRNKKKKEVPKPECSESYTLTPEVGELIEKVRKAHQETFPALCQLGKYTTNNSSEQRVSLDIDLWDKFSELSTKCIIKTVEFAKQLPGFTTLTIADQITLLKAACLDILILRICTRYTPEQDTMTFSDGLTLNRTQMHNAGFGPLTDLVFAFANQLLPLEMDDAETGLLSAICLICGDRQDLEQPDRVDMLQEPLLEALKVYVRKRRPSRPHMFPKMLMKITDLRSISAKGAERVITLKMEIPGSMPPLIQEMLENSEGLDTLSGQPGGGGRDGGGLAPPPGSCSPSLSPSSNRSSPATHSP
Sequence of mouse Peroxisome Proliferator-activated Receptor gamma (PPARg), Pparg (gene 19016) (P37238 whole entry, looked up, the tested form may be a part): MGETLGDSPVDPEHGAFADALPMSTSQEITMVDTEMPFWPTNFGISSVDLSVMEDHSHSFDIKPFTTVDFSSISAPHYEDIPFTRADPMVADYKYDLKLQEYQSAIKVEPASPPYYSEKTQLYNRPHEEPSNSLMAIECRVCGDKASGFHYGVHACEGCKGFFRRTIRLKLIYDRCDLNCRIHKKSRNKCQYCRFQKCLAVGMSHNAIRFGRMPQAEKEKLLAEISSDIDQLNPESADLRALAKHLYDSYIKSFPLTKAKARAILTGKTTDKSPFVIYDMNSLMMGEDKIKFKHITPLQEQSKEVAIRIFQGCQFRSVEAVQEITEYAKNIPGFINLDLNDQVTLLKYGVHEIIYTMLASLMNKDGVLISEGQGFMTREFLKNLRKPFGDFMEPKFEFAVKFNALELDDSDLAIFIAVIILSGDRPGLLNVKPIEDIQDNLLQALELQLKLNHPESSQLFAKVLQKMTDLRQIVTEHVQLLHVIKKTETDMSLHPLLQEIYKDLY
Sequence of human CYP19A1, CYP19A1 (gene 1588) (P11511 whole entry, looked up): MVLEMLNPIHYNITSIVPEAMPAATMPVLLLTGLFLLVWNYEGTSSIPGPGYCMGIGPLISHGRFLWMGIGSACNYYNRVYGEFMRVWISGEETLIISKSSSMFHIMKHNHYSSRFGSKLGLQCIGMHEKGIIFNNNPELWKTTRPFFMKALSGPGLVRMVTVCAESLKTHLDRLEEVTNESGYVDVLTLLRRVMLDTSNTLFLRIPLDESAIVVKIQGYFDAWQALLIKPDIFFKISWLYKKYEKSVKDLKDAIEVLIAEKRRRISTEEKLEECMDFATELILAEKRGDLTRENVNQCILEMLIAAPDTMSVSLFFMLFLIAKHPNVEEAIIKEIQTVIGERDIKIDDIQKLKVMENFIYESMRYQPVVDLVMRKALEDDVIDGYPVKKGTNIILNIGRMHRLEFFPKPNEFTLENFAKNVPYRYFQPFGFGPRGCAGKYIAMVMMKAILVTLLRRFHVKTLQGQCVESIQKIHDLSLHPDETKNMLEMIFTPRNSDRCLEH

Compound: CN(C)CCC(c1ccc(Cl)cc1)c1ccccn1 (stereo not given)
- outcome [1]: inactive
- outcome [2]: inactive
- outcome [3]: inactive
- outcome [4]: inactive
- outcome [5]: inactive
- outcome [6]: inactive
- outcome [7]: inactive
- outcome [8]: inactive
- outcome [9]: inactive
- outcome [10]: inactive
- outcome [11]: inactive

Compound: C[C@H]1C[C@H]2[C@@H]3CCC4=CC(=O)C=C[C@]4(C)[C@@]3(F)[C@@H](O)C[C@]2(C)[C@@]1(O)C(=O)CO
- outcome [12]: inactive
- outcome [13]: inactive
- outcome [14]: inactive

Compound: CN(C)Cc1cc(C(C)(C)C)c(O)c(C(C)(C)C)c1
- AC50 [15]: 20 µM (active)
- outcome [15]: inactive
- AC50 [16]: 10.7 µM (active)
- outcome [16]: inactive

Compound: NC(N)=Nc1nc(CSCCC(N)=NS(N)(=O)=O)cs1
- outcome [1]: inactive
- outcome [2]: inactive
- outcome [3]: inactive
- outcome [4]: inactive
- outcome [5]: inactive
- outcome [6]: inactive
- outcome [7]: inactive
- outcome [8]: inactive
- outcome [9]: inactive
- outcome [10]: inactive
- outcome [11]: inactive

Compound: O=C(OCc1ccccc1)c1ccccc1
- outcome [17]: inactive

Compound: O=C(C(=O)c1ccccc1)c1ccccc1
- outcome [18]: inactive

Compound: Cc1cc2nc3c(=O)[nH]c(=O)nc-3n(C[C@H](O)[C@H](O)[C@H](O)CO)c2cc1C
- AC50 [19]: 6.52 µM (active)

Compound: Cc1cc(O)cc(C)c1Cl
- outcome [19]: inactive
- AC50 [20]: 72.9 µM (active)
- outcome [20]: inactive

Compound: CCCCCCCCCCCCCCCCCC[N+](C)(C)C
- outcome [18]: inactive

Compound: c1cc[c]([Bi]([c]2ccccc2)[c]2ccccc2)cc1
- outcome [12]: inactive
- outcome [13]: inactive
- outcome [14]: inactive

Compound: CC1=NN(c2cc(Cl)c(S(=O)(=O)O)cc2Cl)C(=O)C1N=Nc1ccc(S(=O)(=O)O)cc1 (stereo not given)
- outcome [17]: inactive
